Inconclusive results are not listed. A call without a number means that no potency is given here. Activity calls are given as the source filed them. The call rests on the fitted dose curve; in most records, active means well fitted inhibition curve with a large enough effect; inconclusive means small, poorly fitted or top-dose-only effect; inactive means no such curve, though single readings can be large or run the other way.
Biological target: Retinaldehyde dehydrogenase 3 (Homo sapiens) (UniProt P47895)
Assay: qHTS for Inhibitors of the Aldehyde Dehydrogenase Family (ALDH1A3) Primary screen (AID 2061315)

| SMILES | Potency |
| --- | --- |
| Cc1cc(C)nc(NC(=S)N2CCN(c3ccc(Cl)nn3)CC2)c1 | inactive |
| Cc1cc(C=CC#N)cc(C)c1Nc1nc(Nc2ccc3scnc3c2)c2[nH]cnc2n1 | inactive |
| COc1cc(O)c(C(CC(=O)N2CC(C)CC(C)C2)c2ccc(C)cc2)c(OC)c1 (centres undefined) | inactive |
| Cc1ccc(OCCn2c(CCNC(=O)c3ccc(C(C)(C)C)cc3)nc3ccccc32)cc1 | inactive |
| Cc1ccc(-c2ccc(=O)n(CC(=O)NCCCc3ccccc3)n2)cc1 | inactive |
| COc1ccc(C2Cc3ccccc3C(=O)N2Cc2ccccc2)cc1COc1ccc(NC(C)=O)cc1 (centres undefined) | inactive |
| COc1ccc2ncnc(NCc3cccs3)c2c1-c1ccc2c(c1)OCO2 | inactive |
| O=C1CCc2cc(S(=O)(=O)Nc3ccccn3)ccc2N1 | inactive |
| COc1cccc(-c2nc(SC)nc3sc(C(=O)NC(C)(C)C)c(N)c23)c1 | inactive |
| Fc1cccc(CNc2nc(-c3ccccc3C(F)(F)F)nc3ccccc23)c1 | inactive |
| Cc1cc(C)n2ncc(C(=O)Nc3ccccc3)c2n1 | inactive |
| NC(=O)C1CCN(c2nc(-c3cccc4sc5ccccc5c34)cs2)CC1 | inactive |
| O=C(Cc1ccc(Cl)c(Cl)c1)Nc1ccc(S(=O)(=O)Nc2cccc(O)c2)cc1 | inactive |
| Cc1cc(C)nc(NC(=S)N2CCN(c3cccc(OC(F)(F)F)c3)CC2)c1 | inactive |
| Cc1ccc2nc3sc(C(=O)Nc4ccc(F)cc4)cc3cc2c1 | inactive |
| O=C1CCc2cc([S+](=O)([O-])Nc3ccc(N[S+](=O)([O-])c4ccc5c(c4)CCC(=O)N5)cc3)ccc2N1 | inactive |
| O=C1CCc2cc([S+](=O)([O-])Nc3ccc(Cl)c(Cl)c3)c(NCCCO)cc2N1 | inactive |

| SMILES | Potency |
| --- | --- |
| COC(=O)C1C(CC(C)=O)C=CC(O)C12Oc1cc(C)cc(O)c1C2=O (centres undefined) | inactive |
| CCOc1ccc(CCNC(=O)CN(C)C)cc1OCC | inactive |
| O=C(NC1CCCc2c1cnn2CCO)c1ccccn1 (centres undefined) | inactive |
| O=c1c2ccccc2nc2sc(Nc3ccc(Oc4ccccc4)cc3)nn12 | inactive |
| Cc1c(P(=S)(c2ccccc2)c2ccccc2)c2ccccc2n1C/C=C/c1ccccc1 | inactive |
| O=C(O)c1ccc(-c2ccc(NC(=O)c3cccs3)cn2)cc1 | inactive |
| OCc1ccc(-c2ccc3ncnc(NCc4cccs4)c3c2)o1 | inactive |
| CN(C)c1cccc(-c2nnc(N3CCC(C(N)=O)CC3)s2)c1 | inactive |
| O=C1CCCC2=C1C1(CCSCC1)N=C(Nc1nc3ccccc3o1)N2 | inactive |
| O=C(Cc1nnc(-c2ccncc2)s1)Nc1ccc(F)c(C(F)(F)F)c1 | inactive |
| NC(=O)c1cccc(-c2cc(O)cc(OC(=O)NC3CCCCC3)c2)c1 | inactive |
| COc1cc(F)c(S(=O)(=O)N2CCN(S(=O)(=O)c3cccs3)CC2)c(F)c1 | inactive |
| O=C(O)c1ccc(O)c2ncc(N3CCCN(CCc4ccncc4)CC3)cc12 | inactive |
| CC(Nc1ncnc2ccc(-c3ccc4c(c3)OCO4)cc12)c1ccco1 (centres undefined) | inactive |
| COc1ccc(-c2ccc3ncnc(NCc4cccs4)c3c2)cc1OC | inactive |
| CCN(Cc1cccs1)c1ncnc2ccc(-c3ccc4c(c3)OCO4)cc12 | inactive |
| CCOC(=O)c1ccc(-c2ccc3ncnc(N(C)Cc4ccc(C)o4)c3c2)o1 | inactive |

Source: PubChem BioAssay (NCATS)
